TGFb SMAD3 inh: TGF-b pathway inhibition; HepG2 CAGA-GFP TGF-b/SMAD3 reporter, GFP fluorescence, 18 h; TGF-beta stimulated, 500 pg/mL final; Potency, µM (top dose mostly 46.1 µM), most hits filed as inhibitors; 1.2% of 410,000 active; also: nearly all actives have a fitted effect of over 65% in size
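Inhibition of TGF-beta-driven CAGA-GFP reporter expression in HEPG2 cells is measured by cellular GFP fluorescence after 18 h stimulation with 500 pg/mL recombinant TGF-beta in 1% FBS medium at 37 degrees C.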
KB-3-1 tox: KB-3-1 parental cell cytotoxicity | KB-3-1 viability, CellTiter-Glo ATP luminescence, 72 h | Potency, µM (doses to about 46.1 µM), most hits filed as cytotoxic | 1.4% of 400,000 active | AID 1347075; also: nearly all actives have a fitted effect of over 60% in size
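Screening of KB-3-1 cells (DMEM, 10% FBS, phenol-red free) ran from lowest to highest compound concentration; after 72 h at 37 °C viability was read luminescently and curves fitted.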
HT1080 IDH1KD tx: toxicity to HT-1080 IDH1 knockdown cells (counter line); HT-1080 IDH1 knockdown viability, ATP luminescence, 48 h; Potency, µM (top dose mostly 46.1 µM), actives largely listed as cytotoxic; 2% of 360,000 active
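Using the IDH1-knockdown HT-1080 line run in the same batch and compound series as the NT line, viability after 48 h at 37 °C was determined by CellTiter-Glo luminescence and expressed as % activity.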
HepG2 viability: kills HepG2 cells in TGF-b inhibitor counter-screen; HepG2 CAGA-GFP viability, ATP luminescence, 18 h; Potency, µM (titrated, usually from 46.1 µM), actives largely listed as cytotoxic; 0.76% of 410,000 active
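HepG2 CAGA-GFP cells (1000/well, DMEM with 1% FBS) received compound, then TGF-beta at 500 pg/mL final, and were incubated 18 hours at 37 degrees C. Viability was read by CellTiter-Glo luminescence. Media-only wells were set as complete cell-killing and DMSO as no toxicity.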
HT1080NT lethal: kills 2HG-producing HT-1080-NT fibrosarcoma cells; HT-1080-NT fibrosarcoma viability, CellTiter-Glo ATP luminescence, 48 h; Potency, µM (doses to about 46.1 µM), most hits filed as cytotoxic; 1.6% of 360,000 active; AID 686970;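 also: NT is the 2HG producing partner of a matched IDH1 knockdown line; nearly all actives have a fitted effect of over 55% in size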
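Compounds were tested in concentration-response format on HT-1080-NT cells for 48 hours at 37 degrees C. Cell viability came from CellTiter-Glo luminescence; curves were classified by r2, response magnitude and activity.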
KB-V1 MDR tox: KB-V1 MDR subline cytotoxicity; KB-V1 MDR cells viability, CellTiter-Glo, 72 h; AID 1347076; Potency, µM (doses to about 46.1 µM), hits mostly cytotoxic; 3.4% of 400,000 active; also: nearly all actives have a fitted effect of over 60% in size
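KB-V1 cells (P-gp-expressing MDR subline of KB-3-1) in phenol-red-free DMEM with 10% FBS were exposed to library compounds over a concentration series for 72 h at 37 degrees C. Viability read by CellTiter-Glo luminescence; concentration-effect curves fitted after normalization.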
A number is an active result; – = inactive; ? = inconclusive; · = no result shown. This is a sample that favours compounds with a hit; in the whole collection about 6.6% have one here. Calls follow the shape of the dose curve; as a rule, active = well fitted curve in the direction sought with a large enough effect; inconclusive = small, poorly fitted or top-dose-only effect, or another doubt; inactive = no such curve, though single readings can be large; an effect the other way counts as inactive or inconclusive.

SMILES	TGFb SMAD3 inh	KB-3-1 tox	HT1080 IDH1KD tx	HepG2 viability	HT1080NT lethal	KB-V1 MDR tox
O=C(c1ccc(Cn2c(=O)[nH]c3ccccc3c2=O)cc1)N1CCN(c2ccccn2)CC1	?	–	–	–	–	–
COCCNC(=O)C1(C)CCN(C(=O)c2ccc(OC)c(F)c2)C1 (stereo not drawn)	–	–	–	–	–	–
O=C(C1CCN(S(=O)(=O)Cc2ccccc2)CC1)N1CCN(c2ccccc2F)CC1	–	–	·	–	·	–
CCCCc1ccc(Nc2nc(CCC)cc(=O)[nH]2)cc1	?	?	?	–	21µM	?
CN(C)c1ccc(/C=C\C=C/c2ccnc3ccccc23)cc1	8.9µM	0.92µM	·	–	·	–
Cc1csc(N=Cc2ccc([N+](=O)[O-])o2)n1	–	–	–	–	–	–
CCOC(=O)c1c(CN2CCN(C)CC2)n(C)c2cc(Br)c(OC)cc12	–	?	?	11.2µM	?	?
O=C(NC1CCCCC1)C(c1cccnc1)N(C(=O)CCl)c1ccc(F)cc1 (stereo not drawn)	?	–	10.3µM	–	13µM	16.4µM
Cc1ccc(/C=C/C(=O)N2CCN(S(=O)(=O)c3ccc(C)c(C)c3)CC2)o1	10µM	–	?	–	?	?
Cc1ccc(-n2c(C)cc(C(=O)COC(=O)c3ccc[nH]c3=O)c2C)cc1	–	–	–	–	–	18.4µM
CCn1cc2nc(SCC(=O)Nc3ccccc3C(F)(F)F)n(Cc3ccc(C)cc3)c(=O)c2n1	–	?	·	–	·	?
O=C1CC(c2ccsc2)c2ccc3ccccc3c2N1 (stereo not drawn)	–	?	–	–	–	–
NCC(c1ccccc1)(c1ccccc1)c1ccccc1	–	?	?	–	?	20.6µM
COc1ccc(N2CCN(c3ccnc4cc(Cl)ccc34)CC2)cc1	–	–	–	–	–	?
COc1cc(Cn2c3ccc(NC(=O)CCc4ccc(O)cc4)cc3c(=O)n2C)ccc1F	–	5.8µM	?	–	?	–
Cc1ccc(C(=O)c2sc(Nc3ccccc3)c(S(=O)(=O)c3ccccc3)c2N)c(C)c1	–	–	·	–	·	?
CN(C)C(=O)c1cccc(-c2cccc3nccn23)c1	–	–	–	–	–	?
CCOC(=O)C1=C(C)NC(=O)CC1c1ccccc1 (stereo not drawn)	–	–	–	–	–	–
CCOc1ccc(OCC)c(NC(=O)CCn2c(=O)oc3ccccc32)c1	–	–	–	–	–	8.2µM
c1c2c(cc3sc(N4CCCCC4)nc13)OCO2	?	9.2µM	–	10µM	?	?
CCOc1ccc(C2c3c(oc4ccc(C)cc4c3=O)C(=O)N2CCCN(C)C)cc1OC (stereo not drawn)	–	·	·	–	·	·
CC(C)(C)C(=O)Cn1ncc(Br)c(Br)c1=O	?	10.3µM	?	–	?	–
Cc1ccc(S(=O)(=O)NCC(=O)N(CCc2ccccc2)CC(=O)NCc2ccco2)cc1	–	–	–	–	–	–
CN(C)CC1CC/C(=C\c2ccc(O)cc2)C1=O (stereo not drawn)	?	?	5.2µM	–	?	?
CC(C)OCCCNC(=O)c1cn(C)c2ccc(S(=O)(=O)N3CCCCCC3)cc2c1=O	–	?	·	–	·	–
SMILES	TGFb SMAD3 inh	KB-3-1 tox	HT1080 IDH1KD tx	HepG2 viability	HT1080NT lethal	KB-V1 MDR tox
Cc1ccc(Cl)cc1NS(=O)(=O)c1cc2c3c(c1)CC(=O)N3CCC2	–	–	·	–	·	–
O=C1N/C(=N\N=C\c2cccs2)SC1Cc1ccc(Cl)cc1 (stereo not drawn)	–	–	23.1µM	–	18.4µM	–
COc1ccccc1OC(C)C(=O)Nc1nc(-c2ccc(S(=O)(=O)N3CCOCC3)cc2)cs1 (stereo not drawn)	–	–	–	–	–	4.6µM
CCN(CCNCC(O)COCc1ccc(Cl)cc1)c1cccc(C)c1 (stereo not drawn)	?	–	?	–	16.4µM	?
COc1ccccc1C(=O)Nc1nc2ccc(S(C)(=O)=O)cc2s1	–	–	–	–	–	5.8µM
Oc1c(Br)cc(Br)cc1C=Nc1ccc2c(c1)OCCO2	?	–	–	–	–	–
Cc1ccc(S(=O)(=O)N(C)Cc2ccc(C(=O)N/N=C/c3ccc(OC(F)F)cc3OC(F)F)cc2)cc1	–	?	–	–	–	5.8µM
N#Cc1ccccc1NC(=O)Nc1cccc(Cl)c1	–	–	–	–	–	–
Cc1c(NC(=O)c2cc(-c3cccc(O)c3)on2)c(=O)n(-c2ccccc2)n1C	–	–	·	–	·	?
COc1ccc(S(=O)(=O)NCc2ccccn2)cc1NC(=O)c1ccc(C)cc1	–	9.2µM	13µM	–	5.8µM	?
Cc1ccc(S(=O)(=O)Nc2cccnc2Oc2ccc(Cl)cc2)cc1	–	–	–	–	–	–
CCNS(=O)(=O)c1ccc(CCC(=O)NC2CCCC2)cc1	–	–	–	0.1µM	–	–
Cc1cc(NC(=O)CSc2nc(-c3ccco3)cc(C(F)(F)F)n2)no1	–	0.82µM	0.517µM	–	0.581µM	?
CCOC(=O)c1cc(C#N)c(N2CCN(C(=O)c3ccccc3)CC2)nc1C(F)(F)F	–	–	–	–	–	21µM
COc1ccc(C(=O)NCC(c2ccco2)S(=O)(=O)c2cccs2)cc1 (stereo not drawn)	–	–	·	–	·	–
CC1CC(C)(C)Nc2ccc(N=O)cc21 (stereo not drawn)	?	–	18µM	–	15µM	–
OC[C@H]1O[C@@H](c2nc(-c3ccccc3Br)no2)[C@H](O)[C@@H](O)[C@H]1O	–	–	–	–	–	–
CCN(CC)CCNC(=O)c1c(O)c2cccc3c2n(c1=O)CCC3	–	–	?	–	–	0.73µM
Cc1ccc(Cl)cc1N1CCN(C(=O)CSc2cc(=O)n(C)c3ccccc23)CC1	–	–	·	–	·	–
Cc1ccc(-c2cc(C(=O)OCC(=O)c3ccccc3)c3cccc(Cl)c3n2)cc1	–	–	·	–	·	–
CCN(CC)C(=O)C1CCN(Cc2ccc(Br)cc2)CC1	–	–	–	–	–	18µM
Cc1ncoc1C(=O)Nc1ccc(Oc2ccccc2)cc1	–	–	–	–	–	18µM
Cn1c(/C(C#N)=C/c2ccccc2Br)nc2ccccc21	·	·	·	–	·	·
CC1(C(=O)N/N=C/c2ccc([N+](=O)[O-])o2)CC1(Br)Br (stereo not drawn)	11µM	?	?	11µM	?	18µM
Cc1ccc(CN2CCSc3ccc(C(=O)NCCCN4CCN(C)CC4)cc32)cc1	–	?	?	–	25.9µM	–
Cc1ccc(S(=O)(=O)N/N=C\c2ccc([N+](=O)[O-])o2)cc1C	–	–	–	–	–	–

Screening results deposited in PubChem by National Center for Advancing Translational Sciences (NCATS).
